From PubChem BioAssay
The list is not random: actives were taken first. Their share in the collection is about 11%.
Tau ThT inhib: qHTS for Inhibitors of Tau Fibril Formation, Thioflavin T Binding; Microtubule-associated protein tau (Homo sapiens), P10636; recombinant tau K18 P301L, heparin-induced fibrillization, ThT fluorescence; Potency, µM (doses to about 57.4 µM), inactives show at the top dose activity, negative = inhibition, usual class: inhibitors; hit rate 2.1% among 270,000; AID 1460, 2008; also: potency is read from the fitted curve at half-maximal effect; nearly all actives have a fitted effect of over 55% in size
Target sequence (P10636 561-689 P618L limits assumed): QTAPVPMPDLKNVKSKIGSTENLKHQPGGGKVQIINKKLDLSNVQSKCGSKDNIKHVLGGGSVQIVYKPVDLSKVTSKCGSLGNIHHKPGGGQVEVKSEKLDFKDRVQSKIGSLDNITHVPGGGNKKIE
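ThT emission at 510 nm, taken 1 hr after adding 30 uM dye, quantifies aggregates formed when 20 uM heparin acts on human tau K18 P301L for 6 hr at 37 C.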
Tau fluor cs: Counterscreen qHTS for Inhibitors of Tau Fibril Formation, Fluorescence Polarization; tau K18 P301L Alexa594 fluorescence, heparin fibrillization; Potency, µM (highest dose often 57.7 µM), without a hit: at the highest dose activity change, negative = decrease; hit rate 0.93% among 280,000; AID 1463, 2008; also: potency is read from the fitted curve at half-maximal effect; nearly all actives have a fitted effect of over 55% in size
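Human tau K18 P301L (15 uM unlabeled, 0.24 uM Alexa 594-labeled) in 100 mM sodium acetate pH 7 with 20 uM heparin, 6 hr at 37 C. ThT 30 uM added, 1 hr ambient; Alexa 594 FP and total fluorescence read at 555/632 nm.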
G9a inh: qHTS Assay for Inhibitors of Histone Lysine Methyltransferase G9a. Histone-lysine N-methyltransferase EHMT2 (Homo sapiens), Q96KQ7. G9a H3K9 monomethylation, AlphaScreen, 2 h. Potency, µM (top dose mostly 102 µM), inactives show at the top dose activity, negative = inhibition, hits mostly inhibitors. hit rate 8.8% among 350,000; also: potency is read from the fitted curve at half-maximal effect; nearly all actives have a fitted effect of over 75% in size
Target sequence (Q96KQ7 913-1193 limits assumed): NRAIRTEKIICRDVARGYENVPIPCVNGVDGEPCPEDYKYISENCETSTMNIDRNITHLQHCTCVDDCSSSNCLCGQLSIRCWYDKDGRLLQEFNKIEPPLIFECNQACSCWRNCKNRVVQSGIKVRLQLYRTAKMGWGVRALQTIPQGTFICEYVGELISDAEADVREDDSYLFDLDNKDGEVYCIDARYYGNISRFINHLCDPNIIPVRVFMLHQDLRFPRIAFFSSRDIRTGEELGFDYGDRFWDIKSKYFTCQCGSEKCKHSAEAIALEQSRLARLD
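G9a (20 nM) preincubated 15 min RT with compounds, then 500 nM biotinylated H3K9 peptide and 20 uM SAM added; 2 h RT reaction. Monomethyl-H3K9 product detected by AlphaScreen with anti-H3K9me1 antibody, streptavidin donor and anti-rabbit IgG acceptor beads.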
Tau fibril FP: qHTS for Inhibitors of Tau Fibril Formation, Fluorescence Polarization; Microtubule-associated protein tau (Homo sapiens), P10636; K18 P301L tau heparin fibrillization, Alexa594 FP, 6 h; Potency, µM (doses to about 57.7 µM), without a hit: top-dose activity, negative = inhibition, actives largely listed as inhibitors; hit rate 0.39% among 280,000; AID 1468, 2008; also: potency is read from the fitted curve at half-maximal effect; nearly all actives have a fitted effect of over 55% in size
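Quantitative HTS format: compounds meet 15 uM recombinant K18 P301L tau and Alexa 594-tau tracer in 100 mM sodium acetate pH 7; 20 uM heparin triggers fibrillization at 37 C over 6 hr; FP gives the signal.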
Coupling enz: qHTS Assay for Inhibitors of Fructose-1,6-bisphosphate Aldolase from Giardia Lamblia: Coupling assay counterscreen | coupling enzyme system counterscreen, AmpLite Red fluorescence | activity change, negative = inhibition, % at 58.2 µM, hits read low | hit rate 0.67% among 290,000 | AID 2472, 2010; in the data active = activity change below about -30%
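Activity here indicates interference with the coupling reaction, not aldolase inhibition. Compounds at 57.5 uM final met coupling enzymes for 10 min at RT; substrate and AmpLite Red detection followed, with a 525/598 nm fluorescence read after 20 min.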
Sfp inh: qHTS Assay for Inhibitors of Bacillus subtilis Sfp phosphopantetheinyl transferase (PPTase) | AID 1490, 2009 | Potency, µM, for the others: largest response in the series, negative = inhibition, usual class: inhibitors | Biochemical Sfp PPTase activity, qHTS | hit rate 3.5% among 310,000;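 also: the enzyme is Sfp with the accession as filed and its product quenches rhodamine fluorescence; potency is read from the fitted curve at half-maximal effect; 0% = enzyme reaction without inhibitor and -100% = no enzyme wells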
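Step 1, compound plus 15 nM Sfp-PPTase, 15 min, room temperature. Step 2, add rhodamine-CoA (5 uM) and BHQ-2-YbbR (12.5 uM). Step 3, read 525/598 nm fluorescence at 0 and 30 min.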
Numbers without * were called inactive; ? = inconclusive; nt = not tested or not shown; [ ] = dose if it differs, or a comment. Unless noted, calls follow the shape of the dose curve; as a rule, active = well fitted curve in the direction sought with a large enough effect; inconclusive = small, poorly fitted or top-dose-only effect, or another doubt; inactive = no such curve, though single readings can be large; an effect the other way counts as inactive or inconclusive. Unless noted, % is scaled to controls: 0 for no effect and ±100 for the full control effect.

SMILES	Tau ThT inhib	Tau fluor cs	G9a inh	Tau fibril FP	Coupling enz	Sfp inh
CCCn1cc(S(=O)(=O)c2ccccc2)c(=O)c2cc(F)c(N3CCCCCC3)cc21	-1%	-3%	8%[59 µM]	3%	nt	nt
CCN(CCNC(=O)c1ccc(CSc2nc3ccncc3[nH]2)cc1)c1ccccc1	?	25µM*[quencher]	45µM*	1%	-4	2%
O=C1CCCC1C(O)c1ccc2ccccc2c1 (stereo not given)	?	?	nt	?	6	2%
Cc1ccc(C(=O)NNC(=O)CCC(=O)Nc2cccc(Cl)c2C)cc1	4%	2%	7%	3%	4	79µM*
O=C1CC(=O)N(Cc2cccs2)C(=O)N1	20µM*	-17%	-44%[12.7 µM]	?	-3	-22%
Cc1ccccc1-c1noc(CSc2nnc(Cc3ccccc3)n2-c2ccc(F)cc2)n1	?	-23%	9%[59 µM]	-4%	nt	nt
O=C(NCCc1ccc(Cl)cc1)c1ccc(Cn2c(=O)[nH]c3ccccc3c2=O)cc1	8%	-16%	-4%[12.7 µM]	?	nt	nt
COc1cc(-c2cc(C(=O)Nc3cccc(C(C)=O)c3)c3ccccc3n2)cc(OC)c1OC	nt	nt	-1%	nt	0	8%
O=[N+]([O-])c1ccccc1/C=C/c1ccc2ccccc2n1	nt	nt	nt	nt	4	-11%
O=C(NC1=NCCS1)c1cc(-c2ccc(-c3ccccc3)cc2)nc2ccccc12	-5%	-23%	-7%[59 µM]	28µM*	-2	-5%
CCCCN(C)C(=O)Cn1c(=O)oc2cc(S(=O)(=O)N3CC(C)CC(C)C3)ccc21 (stereo not given)	-11%	-16%	-1%	-3%	1	16%
CN(C)S(=O)(=O)n1cnc([C@@H]2[C@H]3C(=O)OC[C@@H]3C[C@@]23N=CN(Cc2ccccc2)C3=O)c1	nt	nt	5%[0.501 µM]	nt	nt	nt
O=C(CSc1nnnn1-c1ccccc1)NC1CCCc2ccccc21 (stereo not given)	-8%	-10%	35µM*	2%	1	7%
CCn1c(/C=C2\C(=O)N(C)c3ccccc32)nc2ccccc2c1=O	?	-11%	-16%[59 µM]	-1%	0	13%
O=[N+]([O-])c1ccc2nc(-c3ccncc3)[nH]c2c1	-18%	-15%	?	11%	-4	6%
CN(C)CCCn1c2c(c(SCC(=O)Nc3cccc4ccccc34)nc1=O)CCCC2	nt	nt	40µM*	nt	nt	nt
CCCC1=NN(c2ccc([N+](=O)[O-])cc2)C(=O)/C1=C/N(C)C	?	-16%	0%[59 µM]	1%	-8	79µM*
CC(=O)OCC(NC(=O)C(COCc1ccccc1)NC(=O)OC(C)(C)C)C1OC(n2cc(F)c(=O)[nH]c2=O)C(OC(C)=O)C1OC(C)=O (stereo not given)	nt	nt	nt	nt	1	9%
COc1cc(/C=C2\SC(=O)N(CC(=O)Nc3cccc(C)c3)C2=O)cc([N+](=O)[O-])c1O	13µM*	?	14µM*	-2%	1	1%
COc1cccc(-c2nnc3sc(C4CCCCC4)nn23)c1	-21%	-15%	-47%	-7%	18	-10%
CC1=NN(c2ccccc2)C(=O)/C1=C\C=C1/N(C)c2ccccc2C1(C)C	2.2µM*	?	11µM*	?	-3	-18%
Cc1nc2ccccc2c(=O)n1/N=C/c1ccccn1	-1%	7%	28µM*	-15%	-1	?
CCCCOC(=O)c1ccc(Nc2ncnc3[nH]ncc23)cc1	-4%	?	-5%[59 µM]	?	nt	nt
Cn1c(=O)c2c(nc(Oc3ccccc3N)n2C)n(C)c1=O	nt	nt	-2%	nt	2	14%
O=c1c2cc(N3CCOCC3)ccc2[nH]c(=S)n1Cc1ccccn1	?	-10%	?	?	-41*	20µM*
SMILES	Tau ThT inhib	Tau fluor cs	G9a inh	Tau fibril FP	Coupling enz	Sfp inh
COCCCN=C1NN=C(c2cc(C)n(-c3ccccc3)c2C)CS1	-1%	-5%	71µM*	-5%	0	-21%
CC1(C)CC(=O)c2sc(NS(=O)(=O)c3ccc(F)cc3)nc2C1	-12%	-12%	79µM*	-1%	7	-21%
CC(C)(C)C1CCc2c(sc3nc(SCC(=O)O)nc(N)c23)C1 (stereo not given)	?	-11%	28µM*	-7%	9	-2%
COc1cccc(CNC(=O)CCCn2nc(C)c3sc4ccccc4c3c2=O)c1	-7%	-10%	-34%[59 µM]	-14%	nt	nt
Cc1cc(C(=O)CN2CCCC2)c(C)n1-c1ccc(Cl)cc1	-15%	-3%	50µM*	0%	1	13%
CCOc1ccc(C(=O)NCCc2sc(-c3cccc(F)c3)nc2C)cc1OCC	?	-25%	-5%[59 µM]	-4%	nt	nt
COC(=O)CSc1ncc2c(n1)-c1ccccc1N(Cc1cccc(F)c1)S2(=O)=O	-1%	-12%	5%[59 µM]	-15%	nt	nt
CC(C)(C)c1csc(N/N=C/c2cccnc2)n1	?	?	?	4%	-2	-28%
CC(C)(C)c1ccc(OCCC(=O)Nc2ccc(N3CCOCC3)cc2N2CCOCC2)cc1	nt	nt	5.6µM*	nt	nt	nt
CCN1C(=S)SC(=O)C1=C1C=C(C)OC(C)=C1	?	-14%	?	-7%	0	7%
COc1cc(/C=N/Nc2cccc(C)c2)ccc1OC(=O)c1cccs1	?	?	10µM*	?	3	5%
Cc1cc(C)c(S(=O)(=O)N2CCN(Cc3ccc4c(c3)OCO4)CC2)cc1C	-16%	-15%	-7%[59 µM]	1%	nt	nt
Fc1ccc(-n2c(-c3ccc4ccccc4n3)n[nH]c2=S)cc1Cl	-17%	-20%	?	5%	-8	19%
CCOc1cc(/C=N/Nc2ncnc(Cl)c2N)ccc1O	?	-20%	?	11%	0	-76%
Cc1ccccc1NC(=O)Cc1c[nH]c2ccccc12	nt	nt	16%	nt	-3	18%
